In PubChem BioAssay (Tox21):
Records with an inconclusive call do not appear. Active and inactive are the calls of the source. Unless noted, calls follow the shape of the full dose curve.

Tests used:
[1] = Nuclear factor erythroid 2-related factor 2/antioxidant responsive element (Nrf2/ARE) small molecule agonists: qHTS cell viability counter screen in human keratinocytes (AID 1919968; active = well fitted curve in the direction sought with a large enough effect in the repeat runs; an effect the other way counts as inactive or inconclusive; also: nearly all actives have a fitted effect of over 55% in size)
How it was run: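 HaCaT ARE reporter line, 1,500 cells/well; 5 h settle, 37 C/5% CO2; cpd in DMSO pinned; 23 h exposure; CellTiter-Fluor, 1 h; fluorescence.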

[2] = Nuclear factor erythroid 2-related factor 2/antioxidant responsive element (Nrf2/ARE) small molecule agonists: luciferase reporter gene qHTS assay in human keratinocytes (AID 1919969); also: nearly all actives have a fitted effect of over 35% in size
[3] = target: Gonadotropin-releasing hormone receptor (Homo sapiens) (UniProt P30968); assay: Human gonadotropin-releasing hormone receptor (GnRHR) small molecule agonists, calcium flux assay in GnRHR-HEK293 cells (AID 1920063); also: nearly all actives have a fitted effect of over 35% in size
Sequence of Gonadotropin-releasing hormone receptor (Homo sapiens) (P30968 whole entry, looked up): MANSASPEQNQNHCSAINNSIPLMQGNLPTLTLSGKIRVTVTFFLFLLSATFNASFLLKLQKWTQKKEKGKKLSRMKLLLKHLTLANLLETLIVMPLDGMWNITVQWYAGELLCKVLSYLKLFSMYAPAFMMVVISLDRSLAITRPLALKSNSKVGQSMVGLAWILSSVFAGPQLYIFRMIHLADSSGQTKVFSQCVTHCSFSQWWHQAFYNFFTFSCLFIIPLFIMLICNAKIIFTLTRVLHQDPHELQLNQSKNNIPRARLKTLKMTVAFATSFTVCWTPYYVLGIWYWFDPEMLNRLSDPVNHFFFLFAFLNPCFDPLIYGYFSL
How it was run: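 GnRHR-HEK293, 1500 cells/well, 18 h 37 C/5% CO2; Ca dye 1 h 37 C; cpd pinned (DMSO), agonist mode; kinetic FL 480/540, 3 min, 1 s reads; 15 conc, n=3.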

[4] = target: KiSS-1 receptor (Homo sapiens) (UniProt Q969F8); assay: Human kisspeptin (KISS1R) small molecule agonists, calcium flux assay in KISS1R-HEK293 cells (AID 1920064; active = well fitted curve in the direction sought with a large enough effect in the repeat runs; an effect the other way counts as inactive or inconclusive)
Sequence of KiSS-1 receptor (Homo sapiens) (Q969F8 whole entry, looked up): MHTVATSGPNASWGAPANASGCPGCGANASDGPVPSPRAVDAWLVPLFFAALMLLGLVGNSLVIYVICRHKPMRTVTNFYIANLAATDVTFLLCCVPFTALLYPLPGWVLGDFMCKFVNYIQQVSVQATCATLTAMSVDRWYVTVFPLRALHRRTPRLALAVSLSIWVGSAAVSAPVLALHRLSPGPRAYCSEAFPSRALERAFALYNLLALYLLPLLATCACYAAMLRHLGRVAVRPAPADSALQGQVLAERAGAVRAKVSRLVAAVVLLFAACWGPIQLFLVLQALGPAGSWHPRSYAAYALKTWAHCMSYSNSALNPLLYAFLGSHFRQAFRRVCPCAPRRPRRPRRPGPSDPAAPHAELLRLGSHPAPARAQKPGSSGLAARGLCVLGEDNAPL
How it was run: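 Stable human KISS1R HEK293 line; 18 h plating, 37 C/5% CO2; calcium dye 1 h 37 C; compound pin transfer; kinetic fluorescence Ex/Em 480/540, 3 min.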

[5] = p53 small molecule agonists, cell-based qHTS assay with human liver microsomes (AID 1963577)
How it was run: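 p53RE-bla cells, 4,000/well, compound added after 5 h, with human liver microsomes 0.5 mg/mL and NADPH 0.5 mg/mL final; 16 h at 37 C, then LiveBLAzer 2 h RT, fluorescence.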

[6] = p53 small molecule agonists, cell-based qHTS assay with rat liver microsomes (AID 1963578)
How it was run: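 p53RE-bla cells, 4,000/well, pre-incubated 5 h, then given compounds plus rat liver microsomes (0.5 mg/mL final) and NADPH (0.5 mg/mL final). Incubation 16 h at 37 C; beta-lactamase reporter read by LiveBLAzer fluorescence after 2 h at room temperature.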

[7] = p53 small molecule agonists, cell-based qHTS assay with human liver microsomes: qHTS cell viability counter screen (AID 1963579); also: nearly all actives have a fitted effect of over 45% in size
How it was run: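 p53RE-bla cells, 4,000/well, dosed 5 hours after plating, with human liver microsomes (0.5 mg/mL final) plus NADPH (0.5 mg/mL final), 16 hours at 37 C. Viability read as CellTiter-Glo luminescence after 30 min at room temperature.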

[8] = p53 small molecule agonists, cell-based qHTS assay with rat liver microsomes: qHTS cell viability counter screen (AID 1963580); also: nearly all actives have a fitted effect of over 45% in size
How it was run: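 In HCT-116 cells carrying a p53 response element-bla reporter, compounds were metabolically activated in situ by rat liver microsomes with NADPH over 16 h. Cell ATP content then served as the cytotoxicity measure.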

[9] = p53 small molecule agonists, cell-based qHTS assay: qHTS cell viability counter screen (AID 1963581); also: nearly all actives have a fitted effect of over 45% in size
How it was run: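 HCT-116 p53RE-bla cells, 4,000/well, plated 5 h before compound pin transfer; 16 h at 37 C; bla substrate 2 h RT; then CellTiter-Glo, 30 min RT, luminescence.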

[10] = p53 small molecule agonists, cell-based qHTS assay (AID 1963582; active = well fitted activation curve with a large enough effect in the signal ratio in the repeat runs, not every such curve was filed as active; the % refers to the signal ratio)
How it was run: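 Reporter line: p53RE-bla. Pre-incubation 5 h, 37 C, 5% CO2; compound (DMSO, pin tool) 16 h, 37 C; B/G FRET substrate 2 h RT; fluorescence intensity read.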

[11] = target: 5-hydroxytryptamine receptor 2A (Homo sapiens) (UniProt P28223); assay: 5-hydroxytryptamine receptor 2A (HTR2A) small molecule antagonists, cell-based qHTS assay (AID 1963586); also: nearly all actives have a fitted effect of over 45% in size
Sequence of 5-hydroxytryptamine receptor 2A (Homo sapiens) (P28223 whole entry, looked up): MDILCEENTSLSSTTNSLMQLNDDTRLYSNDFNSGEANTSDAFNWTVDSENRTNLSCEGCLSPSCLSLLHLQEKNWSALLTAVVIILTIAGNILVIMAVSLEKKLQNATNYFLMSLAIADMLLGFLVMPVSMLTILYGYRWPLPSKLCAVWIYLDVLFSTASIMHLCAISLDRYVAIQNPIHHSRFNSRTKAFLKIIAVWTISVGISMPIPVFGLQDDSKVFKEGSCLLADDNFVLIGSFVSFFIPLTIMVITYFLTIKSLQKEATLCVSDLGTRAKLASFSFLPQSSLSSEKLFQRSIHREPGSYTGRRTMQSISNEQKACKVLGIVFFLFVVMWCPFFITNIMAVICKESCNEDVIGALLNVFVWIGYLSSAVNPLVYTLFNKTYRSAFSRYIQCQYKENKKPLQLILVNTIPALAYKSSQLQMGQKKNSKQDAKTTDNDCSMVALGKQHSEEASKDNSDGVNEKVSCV
How it was run: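 Antagonist-mode intracellular calcium assay: DOI (4 nM) added after 5 min compound pre-incubation at room temperature to dye-loaded HTR2A-CHO cells. Fluorescence followed for 3 min, sampled every second.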

[12] = target: 5-hydroxytryptamine receptor 2A (Homo sapiens) (UniProt P28223); assay: 5-hydroxytryptamine receptor 2A (HTR2A) small molecule agonists, cell-based qHTS assay (AID 1963587); also: nearly all actives have a fitted effect of over 30% in size
How it was run: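 HTR2A-CHO cells, plated 18 h at 37 C/5% CO2, dye-loaded 1 h at 37 C; compounds in DMSO added by pin tool (agonist mode). Intracellular calcium flux read as kinetic fluorescence on FDSS over 2 min at 1 s intervals.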

[13] = target: Muscarinic acetylcholine receptor M1 (Homo sapiens) (UniProt P11229); assay: Cholinergic receptor muscarinic 1 (CHRM1) small molecule antagonists, cell-based qHTS assay (AID 1963588); also: nearly all actives have a fitted effect of over 40% in size
Sequence of Muscarinic acetylcholine receptor M1 (Homo sapiens) (P11229 whole entry, looked up): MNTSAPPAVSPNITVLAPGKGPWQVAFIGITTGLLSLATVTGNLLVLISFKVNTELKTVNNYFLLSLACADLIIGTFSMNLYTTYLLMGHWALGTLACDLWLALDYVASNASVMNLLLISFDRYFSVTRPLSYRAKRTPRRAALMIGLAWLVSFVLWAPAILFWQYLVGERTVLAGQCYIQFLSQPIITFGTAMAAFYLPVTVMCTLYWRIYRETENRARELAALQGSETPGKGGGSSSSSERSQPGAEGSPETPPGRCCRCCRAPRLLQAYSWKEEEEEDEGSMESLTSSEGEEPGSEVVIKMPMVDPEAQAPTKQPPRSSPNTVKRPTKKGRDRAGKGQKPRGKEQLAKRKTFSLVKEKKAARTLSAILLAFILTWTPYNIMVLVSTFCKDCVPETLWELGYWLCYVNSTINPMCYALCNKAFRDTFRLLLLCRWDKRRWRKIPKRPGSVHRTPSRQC
How it was run: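 CHRM1-CHO calcium-flux assay, antagonist mode. Cells were seeded 18 h, dye-loaded 1 h at 37 C and given compound for 5 min at RT, then acetylcholine was added at 50nM. FDSS fluorescence was read 3 min; 15 concentrations, three runs.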

[14] = target: Muscarinic acetylcholine receptor M1 (Homo sapiens) (UniProt P11229); assay: Cholinergic receptor muscarinic 1 (CHRM1) small molecule agonists, cell-based qHTS assay (AID 1963589); also: nearly all actives have a fitted effect of over 35% in size
How it was run: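 Human M1 in stable CHO line; 18 h plating, 1 h dye load 37 C; cpd added (agonist mode); Ca2+ fluorescence kinetic read, 1 s intervals; 15 conc, 3 runs.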

[15] = cAMP Responsive Elements (CRE) small molecule agonists, cell-based qHTS assay (AID 1963590)
How it was run: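 HEK 293T CRE-bla, 2,000 cells/well, 18 h preincubation 37 C/5% CO2; cpds (DMSO) pinned, 3 h; LiveBLAzer B/G FRET substrate, 2 h RT.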

[16] = cAMP Responsive Elements (CRE) small molecule antagonists, cell-based qHTS assay (AID 1963591; active = well fitted inhibition curve with a large enough effect in the signal ratio in the repeat runs, not every such curve was filed as active; the % refers to the signal ratio)
How it was run: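 Beta-lactamase reporter read by FRET substrate (LiveBLAzer B/G) after 2 h at room temperature. CRE-bla HEK293T cells had received compound plus 0.25 uM (final) NKH477 for 3 h at 37 °C.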

[17] = target: Beta-2 adrenergic receptor (Homo sapiens) (UniProt P07550); assay: Adrenergic beta2 receptor (ADRB2) small molecule antagonists, cell-based qHTS assay (AID 1963592); also: series mostly up to about 92 µM; nearly all actives have a fitted effect of over 50% in size
Sequence of Beta-2 adrenergic receptor (Homo sapiens) (P07550 whole entry, looked up): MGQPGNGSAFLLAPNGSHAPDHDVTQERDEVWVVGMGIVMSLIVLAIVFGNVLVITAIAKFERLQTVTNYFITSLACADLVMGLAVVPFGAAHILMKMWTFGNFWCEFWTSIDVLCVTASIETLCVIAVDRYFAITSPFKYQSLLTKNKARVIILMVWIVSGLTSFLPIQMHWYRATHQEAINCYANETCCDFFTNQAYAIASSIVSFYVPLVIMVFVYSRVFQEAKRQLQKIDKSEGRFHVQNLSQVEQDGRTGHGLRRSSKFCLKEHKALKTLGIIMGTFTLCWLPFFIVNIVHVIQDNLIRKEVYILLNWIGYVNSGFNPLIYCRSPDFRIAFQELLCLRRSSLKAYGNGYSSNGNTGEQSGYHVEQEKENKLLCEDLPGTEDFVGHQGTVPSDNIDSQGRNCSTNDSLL
How it was run: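 Cells (CHO, stable ADRB2 overexpression) incubated 18-20hr at 37C; compounds added from DMSO; agonist mix (1nM isoproterenol, 100uM IBMX, 25uM Ro-20-1724) added; 0.5hr RT; d2-cAMP and anti-cAMP-cryptate added; 1hr RT; 665/615 nm read.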

[18] = target: D(2) dopamine receptor (Homo sapiens) (UniProt P14416); assay: Dopamine D2 receptor (DRD2) small molecule agonists, cell-based qHTS assay (AID 1963594); also: nearly all actives have a fitted effect of over 35% in size
Sequence of D(2) dopamine receptor (Homo sapiens) (P14416 whole entry, looked up): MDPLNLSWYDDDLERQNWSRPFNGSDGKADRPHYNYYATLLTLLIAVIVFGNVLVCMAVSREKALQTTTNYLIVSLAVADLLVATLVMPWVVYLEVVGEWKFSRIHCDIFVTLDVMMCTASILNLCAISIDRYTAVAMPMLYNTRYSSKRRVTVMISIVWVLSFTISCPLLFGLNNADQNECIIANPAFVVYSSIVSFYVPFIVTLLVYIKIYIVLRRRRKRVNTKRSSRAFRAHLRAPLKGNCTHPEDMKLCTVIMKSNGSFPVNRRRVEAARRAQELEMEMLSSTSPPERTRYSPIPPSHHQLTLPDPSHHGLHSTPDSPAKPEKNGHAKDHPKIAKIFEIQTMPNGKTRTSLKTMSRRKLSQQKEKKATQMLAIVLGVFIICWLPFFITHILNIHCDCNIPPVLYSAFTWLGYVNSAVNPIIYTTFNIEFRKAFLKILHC
How it was run: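 HEK293 cells stably expressing DRD2 were cultured 24 h at 37 C, then given Ro20-1724 (0.1 mM final) and compounds for 10 min at room temperature. NKH477 (200nM) was then added for 30 min. cAMP was read by HTRF.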

[19] = target: D(2) dopamine receptor (Homo sapiens) (UniProt P14416); assay: Dopamine D2 receptor (DRD2) small molecule antagonists, cell-based qHTS assay (AID 1963595; active = well fitted inhibition curve with a large enough effect in the signal ratio in the repeat runs, with a control signal flat; the % refers to the signal ratio)
How it was run: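 Antagonist mode in DRD2-HEK293 cells: after compound addition with 0.1 mM Ro20-1724, cells received quinpirole (12 nM) and NKH477 (200 nM) for 30 min at room temperature; HTRF cAMP read after 1 h detection.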

[20] = target: Beta-2 adrenergic receptor (Homo sapiens) (UniProt P07550); assay: Adrenergic beta2 receptor (ADRB2) small molecule agonists, cell-based qHTS assay (AID 1963593);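 also: CHO cells stably overexpressing human ADRB2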
How it was run: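 CHO cells stably over-expressing ADRB2 were plated overnight at 37C, then dosed with compounds plus a stimulation mix containing 100uM IBMX and 25uM Ro-20-1724 for 0.5hr at room temperature. cAMP was measured by HTRF competition, 1hr.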
% is scaled to controls: 0 for no effect and ±100 for the full control effect.

CC/C=C\CCOC(=O)c1ccccc1
inactive: Potency [1] | Potency [2] | Potency [3] | outcome [4] | Potency [5] | Potency [6] | Potency [7] | Potency [8] | Potency [9] | Potency [10] | Potency [11] | Potency [12] | Potency [13] | Potency [14] | Potency [15] | Potency [16] | Potency [17] | Potency [18] | Potency [19]

C=CCSCC1Nc2cc(Cl)c(S(N)(=O)=O)cc2S(=O)(=O)N1 (stereo not given)
inactive: Potency [1] | Potency [2] | Potency [3] | outcome [4] | Potency [5] | Potency [6] | Potency [7] | Potency [8] | Potency [9] | Potency [10] | Potency [12] | Potency [13] | Potency [14] | Potency [15] | Potency [16] | Potency [17] | Potency [18] | Potency [19]

CCn1cc(C(=O)O)c(=O)c2cc(F)c(N3CCNC(C)C3)c(F)c21 (stereo not given)
inactive: Potency [1] | Potency [2] | Potency [3] | outcome [4] | Potency [5] | Potency [6] | Potency [7] | Potency [8] | Potency [9] | Potency [10] | Potency [16] | Potency [17] | Potency [20] | Potency [18] | Potency [19]

O=C(O)Cc1ccc(-c2ccccc2)cc1
inactive: Potency [1] | Potency [2] | Potency [3] | outcome [4] | Potency [5] | Potency [6] | Potency [7] | Potency [8] | Potency [9] | Potency [10] | Potency [17] | Potency [18] | Potency [19]

O=c1c2ccccc2nnn1CCl
inactive: Potency [1] | Potency [2] | Potency [3] | outcome [4] | Potency [5] | Potency [6] | Potency [7] | Potency [8] | Potency [9] | Potency [10] | Potency [12] | Potency [13] | Potency [16] | Potency [17] | Potency [20] | Potency [19]

C/C(=C(\CCOP(=O)(O)O)SC(=O)c1ccccc1)N(C=O)Cc1cnc(C)nc1N
inactive: activity change, negative = cytotoxicity [1] -6.37% [at 8.39 µM] | activity, positive = activation [2] -0.129% [at 8.39 µM] | activity change [3] -0.163% [at 5.22 µM, active compounds read high] | activation [4] -0.956% [at 6.97 µM] | activation [5] -1.03% [at 5.99 µM] | activation [6] -4.95% [at 5.99 µM] | activity change, negative = cytotoxicity [7] 1.21% [at 5.99 µM] | activity change, negative = cytotoxicity [8] 1.33% [at 5.99 µM] | activity change, negative = cytotoxicity [9] 10.8% [at 5.99 µM] | activation [10] 1.46% [at 5.99 µM] | activation [12] -0.64% [at 7.02 µM] | activation [14] -0.572% [at 6.97 µM] | activation [15] 1.28% [at 8.39 µM] | activity change, negative = inhibition [16] 1.78% [at 8.39 µM] | activation [18] 3.76% [at 8.39 µM] | activity change, negative = inhibition [19] 2.34% [at 8.38 µM]

C#CC(C)N(C)C(=O)Nc1ccc(Cl)cc1 (stereo not given)
inactive: Potency [1] | Potency [2] | Potency [3] | outcome [4] | Potency [5] | Potency [6] | Potency [7] | Potency [8] | Potency [9] | Potency [11] | Potency [13] | Potency [15] | Potency [17] | Potency [20] | Potency [18]

O=C1OC(=O)c2cc([N+](=O)[O-])ccc21
inactive: Potency [1] | Potency [2] | Potency [3] | outcome [4] | Potency [5] | Potency [6] | Potency [7] | Potency [8] | Potency [9] | Potency [10] | Potency [11] | Potency [12] | Potency [14] | Potency [15] | Potency [16] | Potency [20] | Potency [18] | Potency [19]
